Results reported in PubChem BioAssay AID1159580 (chemical genetic matrix, 2015).
The campaign covered roughly 5,500 compounds. About 2,000 (36%) were called active. Not shown: some 18% with an inconclusive outcome. No stated cut-off is given here; in the data, active means normalized growth mostly below about 0.91 (no sharp cut-off); inconclusive means no clear call, values can overlap the other calls; inactive means mostly above about 0.92. The list shows a part of the results.

Assay: chemical genetic growth profiling, strain panel (AID 1159580);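 further: tested at 20 µM; growth read once vehicle control cultures reached saturation at 30 °C; 1 = growth at the plate median or of vehicle wells; lower values mean less growth of the strain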
Conditions: growth OD

Measured: normalized growth

CCOC(=O)CC(SP(=S)(OC)OC)C(=O)OCC (stereo unspecified)
inactive: S. cerevisiae deletion strains, locus YAL013W, strain DEP1, hits give low values 1.02 | S. cerevisiae deletion strains, locus YBR021W, strain FUR4, hits give low values 1.01 | S. cerevisiae deletion strains, locus YBR229C, strain ROT2, hits give low values 1.01 | S. cerevisiae deletion strains, locus YCL029C, strain bik1, hits give low values 1.01 | S. cerevisiae deletion strains, locus YDL035C, strain GPR1, hits give low values 1.02 | S. cerevisiae deletion strains, locus YDL074C, strain BRE1, hits give low values 0.996 | S. cerevisiae deletion strains, locus YDL101C, strain DUN1, hits give low values 1 | S. cerevisiae deletion strains, locus YDL134C, strain PPH21, hits give low values 1.01 | S. cerevisiae deletion strains, locus YDL185W, strain tfp1, hits give low values 1.02 | S. cerevisiae deletion strains, locus YDL192W, strain arf1, hits give low values 1 | S. cerevisiae deletion strains, locus YDR101C, strain arx1, hits give low values 0.998 | S. cerevisiae deletion strains, locus YDR150W, strain NUM1, hits give low values 0.996 | S. cerevisiae deletion strains, locus YDR162C, strain NBP2, hits give low values 1.01 | S. cerevisiae deletion strains, locus YDR318W, strain mcm21, hits give low values 1.02 | S. cerevisiae deletion strains, locus YDR388W, hits give low values 1.01 | S. cerevisiae deletion strains, locus YDR502C, strain sam2, hits give low values 0.998 | S. cerevisiae deletion strains, locus YEL061C, strain CIN8, hits give low values 1.01 | S. cerevisiae deletion strains, locus YER110C, hits give low values 1.01 | S. cerevisiae deletion strains, locus YER155C, strain BEM2, hits give low values 1.02 | S. cerevisiae deletion strains, locus YER167W, strain BCK2, hits give low values 1.02 | S. cerevisiae deletion strains, locus YGL078C, strain dbp3, hits give low values 0.998 | S. cerevisiae deletion strains, locus YGL086W, strain mad1, hits give low values 1 | S. cerevisiae deletion strains, locus YGL248W, strain PDE1, hits give low values 1.01 | S. cerevisiae deletion strains, locus YGR078C, strain PAC10, hits give low values 1.01 | S. cerevisiae deletion strains, locus YGR135W, strain pre9, hits give low values 0.994 | S. cerevisiae deletion strains, locus YGR229C, strain SMI1, hits give low values 1.02 | S. cerevisiae deletion strains, locus YGR252W, strain gcn5, hits give low values 1 | S. cerevisiae deletion strains, locus YHR030C, strain SLT2, hits give low values 1.02 | S. cerevisiae deletion strains, locus YHR079C, strain IRE1 (second series), hits give low values 1.01 | S. cerevisiae deletion strains, locus YHR094C, strain hxt1, hits give low values 1.01 | S. cerevisiae deletion strains, locus YHR129C, strain ARP1, hits give low values 1.02 | S. cerevisiae deletion strains, locus YHR200W, strain rpn10, hits give low values 1.01 | S. cerevisiae deletion strains, locus YIL066C, strain RNR3, hits give low values 1.04 | S. cerevisiae deletion strains, locus YIL073C, strain SPO22, hits give low values 1.09 | S. cerevisiae deletion strains, locus YIL125W, strain kgd1, hits give low values 0.998 | S. cerevisiae deletion strains, locus YIR030C, strain dcg1, hits give low values 1 | S. cerevisiae deletion strains, locus YJL095W, strain BCK1, hits give low values 1.02 | S. cerevisiae deletion strains, locus YJL134W, strain LCB3, hits give low values 1.01 | S. cerevisiae deletion strains, locus YJL168C, strain set2, hits give low values 1.01 | S. cerevisiae deletion strains, locus YJL187C, strain SWE1 (second series), hits give low values 1.01 | S. cerevisiae deletion strains, locus YJR043C, strain POL32, hits give low values 1.01 | S. cerevisiae deletion strains, locus YJR075W, strain HOC1, hits give low values 1.01 | S. cerevisiae deletion strains, locus YKL009W, strain mrt4, hits give low values 1.01 | S. cerevisiae deletion strains, locus YKL068W, hits give low values 1.01 | S. cerevisiae deletion strains, locus YKL085W, strain MDH1 (second series), hits give low values 1.01 | S. cerevisiae deletion strains, locus YKL085W, strain MDH1, hits give low values 1.01 | S. cerevisiae deletion strains, locus YKL190W, strain CNB1, hits give low values 1.01 | S. cerevisiae deletion strains, locus YKR001C, strain vps1, hits give low values 1.02 | S. cerevisiae deletion strains, locus YLR039C, strain RIC1, hits give low values 1.06 | S. cerevisiae deletion strains, locus YLR058C, strain SHM2, hits give low values 1.02 | S. cerevisiae deletion strains, locus YLR102C, strain apc9, hits give low values 1.01 | S. cerevisiae deletion strains, locus YLR262C, strain YPT6, hits give low values 1.04 | S. cerevisiae deletion strains, locus YLR268W, strain sec22, hits give low values 0.997 | S. cerevisiae deletion strains, locus YLR330W, strain CHS5, hits give low values 1.01 | S. cerevisiae deletion strains, locus YLR342W, strain FKS1 (second series), hits give low values 1.07 | S. cerevisiae deletion strains, locus YLR371W, strain rom2, hits give low values 1.01 | S. cerevisiae deletion strains, locus YLR418C, strain cdc73, hits give low values 0.988 | S. cerevisiae deletion strains, locus YML016C, strain PPZ1, hits give low values 1.01 | S. cerevisiae deletion strains, locus YML032C, strain rad52, hits give low values 1 | S. cerevisiae deletion strains, locus YML124C, strain tub3, hits give low values 1.01 | S. cerevisiae deletion strains, locus YMR078C, strain ctf18, hits give low values 1.02 | S. cerevisiae deletion strains, locus YMR223W, strain ubp8, hits give low values 1.01 | S. cerevisiae deletion strains, locus YMR263W, strain SAP30, hits give low values 1.01 | S. cerevisiae deletion strains, locus YMR307W, strain GAS1, hits give low values 1.05 | S. cerevisiae deletion strains, locus YNL067W, strain RPL9B, hits give low values 0.998 | S. cerevisiae deletion strains, locus YNL128W, strain TEP1, hits give low values 1 | S. cerevisiae deletion strains, locus YNL153C, strain GIM3, hits give low values 1.01 | S. cerevisiae deletion strains, locus YNL233W, strain BNI4, hits give low values 1 | S. cerevisiae deletion strains, locus YNL250W, strain rad50, hits give low values 1.01 | S. cerevisiae deletion strains, locus YNL271C, strain bni1, hits give low values 1.02 | S. cerevisiae deletion strains, locus YNL298W, strain CLA4, hits give low values 1.02 | S. cerevisiae deletion strains, locus YNL307C, strain MCK1, hits give low values 1.02 | S. cerevisiae deletion strains, locus YNL322C, strain KRE1, hits give low values 1.01 | S. cerevisiae deletion strains, locus YNR052C, strain pop2, hits give low values 1 | S. cerevisiae deletion strains, locus YOL006C, strain TOP1, hits give low values 1.02 | S. cerevisiae deletion strains, locus YOL012C, strain htz1 0.831 | S. cerevisiae deletion strains, locus YOL147C, strain pex11, hits give low values 1.01 | S. cerevisiae deletion strains, locus YOR061W, strain CKA2, hits give low values 1 | S. cerevisiae deletion strains, locus YOR069W, strain VPS5, hits give low values 1.01 | S. cerevisiae deletion strains, locus YOR136W, strain idh2, hits give low values 1 | S. cerevisiae deletion strains, locus YOR144C, strain elg1, hits give low values 1 | S. cerevisiae deletion strains, locus YOR184W, strain ser1, hits give low values 1.02 | S. cerevisiae deletion strains, locus YOR316C, strain cot1, hits give low values 1 | S. cerevisiae deletion strains, locus YPL055C, strain LGE1, hits give low values 1 | S. cerevisiae deletion strains, locus YPL241C, strain CIN2, hits give low values 1.01 | S. cerevisiae deletion strains, locus YPR119W, strain clb2, hits give low values 1 | S. cerevisiae deletion strains, locus YPR141C, strain kar3, hits give low values 1 | S. cerevisiae deletion strains, locus YPR163C, strain tif3, hits give low values 1.01 | S. cerevisiae deletion strains, locus YPR167C, strain met16, hits give low values 1.01 | S. cerevisiae deletion strains, strain wtn01, hits give low values 0.996 | S. cerevisiae strains, strain wild type, hits give low values 1.01
